Here are results for seven compounds from PubChem BioAssay (NCATS).

Experiment [1] is described as follows: Cell Viability - SK-N-SH (AID 435).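 Also: potency is read from the fitted curve at half-maximal effect; compound exposure lasted 40 h at 37 °C.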 The following applies: SK-N-SH neuroblastoma cell viability qHTS. Put shortly: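 SK-N-SH human neuroblastoma cells (1500/well) were exposed to compounds in complete medium for 40 h at 37 °C, and intracellular ATP was then measured by CellTiter-Glo luminescence. AC50 was taken from Hill fits, normalized to DMSO and 100 uM tamoxifen.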

Experiment [2] in a line: Cell Viability - H-4-II-E (AID 543; active = well fitted curve in the direction sought with a large enough effect; inconclusive = small, poorly fitted or top-dose-only effect, or another doubt; inactive = no such curve, though single readings can be large; an effect the other way counts as inactive or inconclusive; also: % is scaled to controls: 0 for no effect and ±100 for the full control effect; nearly all actives have a fitted effect of over 35% in size). Put shortly: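 Cells seeded at 1500 per well and rested 5 hr; compounds added; 40 hr incubation at 37 °C; CellTiter-Glo added, 20 min at room temperature; luminescence read. Hill-equation fits gave AC50.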
The nature of experiment [3]: MultiTox-Fluor Cytotoxicity Assay - LYMP1-001 - Live Cells (AID 947; active = well fitted curve in the direction sought with a large enough effect; inconclusive = small, poorly fitted or top-dose-only effect, or another doubt; inactive = no such curve, though single readings can be large; an effect the other way counts as inactive or inconclusive;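 also: 0% = DMSO only and full inhibition = tetraoctylammonium bromide control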).
Experiment [4] deals with Estrogen receptor (Homo sapiens) (UniProt P03372). The experiment is described as follows: qHTS assay for small molecule antagonists of estrogen receptor alpha signaling (AID 588513; active = well fitted curve in the direction sought with a large enough effect in the signal ratio, with a control signal flat, not every such curve was filed as active; inconclusive = small, poorly fitted or top-dose-only effect, or effect the other way, or a change in a side signal; inactive = no such curve, though single readings can be large or run the other way; the % refers to the signal ratio; also: potency is read from the fitted curve at half-maximal effect). Put shortly:
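ER-alpha-UAS-bla GripTite HEK 293 cells in medium with 2% charcoal/dextran-treated FBS were preincubated 4 h at 37 C, dosed with compound (1:2 titration), stimulated with 0.5nM 17-beta-estradiol for 18 h, then read by CCF4 beta-lactamase fluorescence.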

Experiment [5] shares this target. In words: qHTS assay for small molecule agonists of estrogen receptor alpha signaling (AID 588514).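 Also: 0% = vehicle only and 100% = reference agonist; nearly all actives have a fitted effect of over 70% in size.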 Put shortly:
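Efficacy is expressed against 20 nM 17-beta-estradiol (100%) and DMSO basal (0%); EC50 from Hill equation. Assay: beta-lactamase reporter in ER-alpha-UAS-bla HEK 293 cells, 18 h compound incubation, CCF4 detection.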
A general note: Quantitative high-throughput screening tests each substance at several concentrations.

In experiment [6] the target is Glucocorticoid receptor (Homo sapiens) (UniProt P04150). The experiment is described as follows: qHTS assay for small molecule agonists of glucocorticoid receptor signaling (AID 588532; active = well fitted curve in the direction sought with a large enough effect in the signal ratio, with a control signal flat; inconclusive = small, poorly fitted or top-dose-only effect, or a change in a side signal; inactive = no such curve, though single readings can be large or run the other way; the % refers to the signal ratio;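 also: 100% = dexamethasone at 0.1 µM and 0% = DMSO only wells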). The following applies: HeLa MMTV-bla, beta-lactamase ratio, agonist, 18 h; stronger effect = higher value; percent of dexamethasone control, DMSO zero. The method, boiled down: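 MMTV-bla HeLa, beta-lactamase reporter; medium with 1% charcoal/dextran-stripped FBS; cpds up to 92 uM, 18 h, 37 C; CCF4 readout 460/530 nm; Hill fit → EC50, efficacy vs 0.1 uM dexamethasone = 100%.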
Glucocorticoid receptor (Homo sapiens), sequence (P04150 whole entry, looked up): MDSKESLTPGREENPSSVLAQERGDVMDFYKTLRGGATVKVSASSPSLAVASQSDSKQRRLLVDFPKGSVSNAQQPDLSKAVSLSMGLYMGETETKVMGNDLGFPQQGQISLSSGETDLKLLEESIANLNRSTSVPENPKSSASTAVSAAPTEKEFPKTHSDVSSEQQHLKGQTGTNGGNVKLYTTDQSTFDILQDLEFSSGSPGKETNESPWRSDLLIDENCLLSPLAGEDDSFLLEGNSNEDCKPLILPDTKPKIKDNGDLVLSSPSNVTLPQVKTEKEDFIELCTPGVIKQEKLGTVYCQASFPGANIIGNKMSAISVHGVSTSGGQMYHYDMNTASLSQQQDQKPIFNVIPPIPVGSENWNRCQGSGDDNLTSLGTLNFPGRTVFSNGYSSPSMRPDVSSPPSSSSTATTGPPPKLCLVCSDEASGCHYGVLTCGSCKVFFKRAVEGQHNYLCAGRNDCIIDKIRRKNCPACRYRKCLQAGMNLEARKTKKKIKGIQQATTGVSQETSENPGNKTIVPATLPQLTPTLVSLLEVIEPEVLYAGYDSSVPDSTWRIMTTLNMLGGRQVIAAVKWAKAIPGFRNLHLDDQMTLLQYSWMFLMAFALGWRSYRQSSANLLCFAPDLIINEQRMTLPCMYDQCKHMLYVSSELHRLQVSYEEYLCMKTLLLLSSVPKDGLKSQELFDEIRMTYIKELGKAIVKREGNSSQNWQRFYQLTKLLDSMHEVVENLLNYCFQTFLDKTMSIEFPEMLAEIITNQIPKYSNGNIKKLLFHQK

The target is the same in experiment [7]. In words: qHTS assay for small molecule antagonists of glucocorticoid receptor signaling (AID 588533; active = well fitted inhibition curve with a large enough effect in the signal ratio, with a control signal flat, not every such curve was filed as active; inconclusive = small, poorly fitted or top-dose-only effect, or effect the other way, or a change in a side signal; the % refers to the signal ratio;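 also: cells stimulated with 2 nM dexamethasone as agonist; % is scaled to controls: 0 for no effect and ±100 for the full control effect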). The method, boiled down:
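Antagonist-mode qHTS: compound titrations added to GRE-bla HeLa cells, then dexamethasone 2 nM final; 18 h, 37 C. CCF4 FRET fluorescence normalized to dexamethasone and DMSO; IC50 from Hill fit.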

Experiment [8] concerns the target Peroxisome proliferator-activated receptor delta (Homo sapiens) (UniProt Q03181). In words: qHTS assay for small molecule agonists of peroxisome proliferator-activated receptor delta signaling (AID 588534).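 Also: 0% = DMSO basal wells and 100% = positive control agonist at 10 µM.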 Put shortly: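 Agonist-mode qHTS; reporter cells, 5 hrs 37 C pre-incubation; compound titration, 18 hrs 37 C; CCF4 dye, 2 hrs RT; fluorescence read. EC50/efficacy via Hill fit.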

A short description of experiment [9]: qHTS assay for small molecule antagonists of peroxisome proliferator-activated receptor delta signaling (AID 588535; active = well fitted inhibition curve with a large enough effect in the signal ratio, with a control signal flat, not every such curve was filed as active; inconclusive = small, poorly fitted or top-dose-only effect, or effect the other way, or a change in a side signal; inactive = no such curve, though single readings can be large or run the other way; the % refers to the signal ratio;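 as to max response: cells co-treated with a PPAR-delta agonist as stimulator during compound exposure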). The following applies: HEK293T PPARd-UAS-bla, beta-lactamase FRET ratio, 18 h; 460 nm channel. The method, boiled down: (§1)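 Inhibition of PPAR-delta response element-driven beta-lactamase expression is measured in HEK293T cells exposed to a compound titration series for 18 hrs at 37 C. Half-maximal inhibition comes from Hill equation fitting.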

Experiment [10] has as its target Peroxisome proliferator-activated receptor delta (Homo sapiens) (UniProt Q03181). Described as above. The method, boiled down:
as §1

Experiment [11] deals with Peroxisome proliferator-activated receptor gamma (Homo sapiens) (UniProt P37231). In words: qHTS assay for small molecule antagonists of peroxisome proliferator-activated receptor gamma signaling (AID 588537; active = well fitted inhibition curve with a large enough effect in the signal ratio, with a control signal flat, not every such curve was filed as active; inconclusive = small, poorly fitted or top-dose-only effect, or effect the other way, or a change in a side signal; the % refers to the signal ratio;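 also: reporter cells co-stimulated with 50 nM rosiglitazone agonist during compound treatment; % of control where 0% means no effect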). The method, boiled down: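 Compounds are tested as concentration series for inhibition of rosiglitazone-driven (50 nM) reporter expression in GeneBLAzer PPAR-gamma-UAS-bla HEK293 cells. After 16 h at 37 C, CCF4 substrate is added for 2 h at room temperature and blue/green fluorescence is measured.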
Peroxisome proliferator-activated receptor gamma (Homo sapiens), sequence (P37231 whole entry, looked up): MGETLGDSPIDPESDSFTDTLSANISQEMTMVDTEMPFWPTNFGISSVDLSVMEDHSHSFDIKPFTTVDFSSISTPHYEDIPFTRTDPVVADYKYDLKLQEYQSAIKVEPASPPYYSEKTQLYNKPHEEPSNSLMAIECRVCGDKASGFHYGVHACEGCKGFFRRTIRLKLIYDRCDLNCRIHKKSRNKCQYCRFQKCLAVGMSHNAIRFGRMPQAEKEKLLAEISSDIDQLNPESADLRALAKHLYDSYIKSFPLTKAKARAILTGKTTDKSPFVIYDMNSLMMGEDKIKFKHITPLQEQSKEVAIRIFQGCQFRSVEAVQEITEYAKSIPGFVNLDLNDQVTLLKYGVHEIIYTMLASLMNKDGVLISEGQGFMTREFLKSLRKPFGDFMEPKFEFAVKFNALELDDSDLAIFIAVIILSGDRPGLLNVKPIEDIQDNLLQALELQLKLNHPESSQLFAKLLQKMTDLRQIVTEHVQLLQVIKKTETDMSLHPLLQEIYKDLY

Experiment [12] concerns the target Vitamin D3 receptor (Homo sapiens) (UniProt P11473). In words: qHTS assay for small molecule antagonists of vitamin D receptor signaling (AID 588541).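 Also: receptor activated by calcitriol during compound treatment; % is scaled to controls: 0 for no effect and ±100 for the full control effect.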 Put shortly: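 VDR-UAS-bla HEK293T cells (2000/well, 2% charcoal-stripped FBS) were treated with titrated compounds plus 1-alpha,25-dihydroxyvitamin D3 (50 nM or 3 nM final) for 16 h at 37 C. CCF4 beta-lactamase fluorescence was read; Hill fits gave IC50.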

Experiment [13] is described as follows: qHTS assay for small molecule agonists of the antioxidant response element (ARE) signaling pathway (AID 651741; active = well fitted activation curve with a large enough effect in the signal ratio; inconclusive = small, poorly fitted or top-dose-only effect, or effect the other way, or a change in a side signal; the % refers to the signal ratio; also: % of control where 0% means no effect). Put shortly: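 Reporter: beta-lactamase under ARE, stably in HepG2. Exposure: 16 h, 37 C, compounds delivered in DMSO by pin tool after 5 h cell preincubation. Readout: FRET substrate fluorescence after 2 h at RT.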
The nature of experiment [14]: qHTS assay for small molecule activators of the nuclear factor-kappa B (NF-kB) signaling pathway (AID 651749; active = well fitted activation curve with a large enough effect in the signal ratio; inconclusive = small, poorly fitted or top-dose-only effect, or a change in a side signal; the % refers to the signal ratio; also: % of control where 0% means no effect). The following applies: NF-kB-bla ME-180 cells, beta-lactamase FRET ratio, 16 h; stronger effect = higher value. The method, boiled down: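 Human ME-180 cervical cells with an NF-kB-bla construct; compounds added via 23 nL pin transfer, DMSO as vehicle; incubation 16 hr. Reporter activity measured by FRET disruption.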

A short description of experiment [15]: qHTS assay for small molecule disruptors of the mitochondrial membrane potential - 1 hr assay (AID 651754). Also: % is scaled to controls: 0 for no effect and ±100 for the full control effect; nearly all actives have a fitted effect of over 35% in size. The method, boiled down:
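Loss of mitochondrial potential shifts the cationic dye from red mitochondrial aggregates to green cytoplasmic monomers. Cells (HepG2) are treated with compound for 1 hr before a 30 min dye incubation at 37C.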

Experiment [16] can be described thus: qHTS assay for small molecule disruptors of the mitochondrial membrane potential - 5 hr assay (AID 651755). Also: % is scaled to controls: 0 for no effect and ±100 for the full control effect; nearly all actives have a fitted effect of over 40% in size. The method, boiled down:
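Seed HepG2 overnight, add compound, incubate 5 hr at 37C and 5% CO2, stain 30 min with Mito-MPS, then measure monomer (490/535 nm) and aggregate (540/590 nm) fluorescence.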

For experiment [17], the target named is Nuclear receptor ROR-gamma (Homo sapiens) (UniProt P51449). The experiment is described as follows: qHTS assay for small molecule antagonists of the retinoid-related orphan receptor gamma (ROR-gamma) signaling pathway (AID 651802; active = well fitted curve in the direction sought with a large enough effect; inconclusive = small, poorly fitted or top-dose-only effect, or another doubt; inactive = no such curve, though single readings can be large; an effect the other way counts as inactive or inconclusive;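 also: CHO cells with doxycycline-induced ROR-gamma expression; % is scaled to controls: 0 for no effect and ±100 for the full control effect; nearly all actives have a fitted effect of over 60% in size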). The method, boiled down:
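Steps: cells dispensed; compound or DMSO transferred by pin tool; doxycycline added to induce the ROR response element-driven luciferase; plates held 16hr at 37C; ONE-Glo added and luminescence measured.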

Experiment [18] can be described thus: qHTS assay for small molecule agonists of the antioxidant response element (ARE) signaling pathway measured by Nrf2-dependant transcriptional activity (AID 720636; active = well fitted curve in the direction sought with a large enough effect in the repeat runs; inconclusive = weak or mixed curves; inactive = no such curve, though single readings can be large; an effect the other way counts as inactive or inconclusive;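 also: HepG2 cells with an ARE-driven luciferase reporter; % of control where 0% means no effect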). The method, boiled down:
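In HepG2 cells engineered with an Nrf2-responsive luciferase gene, ARE induction was quantified as luminescence after 16 hr compound treatment at 37 C.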

Experiment [19] can be described thus: Cell Viability - NIH 3T3 (AID 541; active = well fitted curve in the direction sought with a large enough effect; inconclusive = small, poorly fitted or top-dose-only effect, or another doubt; inactive = no such curve, though single readings can be large; an effect the other way counts as inactive or inconclusive;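 also: plate controls were DMSO alone for no effect and tamoxifen positive control for full effect; nearly all actives have a fitted effect of over 25% in size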). The following applies: NIH 3T3 cell viability, qHTS; activity change, negative = cytotoxicity: at 92.2 µM (top of the series). Put shortly:
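Cells seeded at 1000/well, rested 5 hr at 37 °C, then dosed and incubated 40 hr at 37 °C. CellTiter-Glo added, 20 min room temperature, luminescence read. AC50 by Hill fit.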

Experiment [20] concerns the target Thyroid hormone receptor beta (Homo sapiens) (UniProt P10828). The experiment is described as follows: qHTS assay for small molecule antagonists of thyroid hormone receptor beta signaling (AID 588547; active = well fitted inhibition curve with a large enough effect in the signal ratio, with a control signal flat, not every such curve was filed as active; inconclusive = small, poorly fitted or top-dose-only effect, or effect the other way, or a change in a side signal; the % refers to the signal ratio;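 also: cells stimulated with 0.4 nM T3 agonist during compound exposure; % is scaled to controls: 0 for no effect and ±100 for the full control effect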). The note with it: TR-UAS-bla HEK293, beta-lactamase ratio, antagonist mode, 18 h. The method, boiled down: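 TR-UAS-bla GripTite HEK293 cells in 2% charcoal/dextran FBS medium were preincubated 4 h at 37 C, given compound (0.59 nM to 92 uM) plus 0.4 nM T3 (final) for 18 h, then CCF4 for 2 h at RT; Hill fit gave IC50.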

Values joined by “and” are separate entries in the source; they are usually repeats but may differ in a detail not shown here. Equal entries are not always repeated. Active and inactive are the calls of the source. Unless noted, calls follow the shape of the full dose curve.

Thyroid hormone receptor beta (Homo sapiens), sequence (P10828 whole entry, looked up): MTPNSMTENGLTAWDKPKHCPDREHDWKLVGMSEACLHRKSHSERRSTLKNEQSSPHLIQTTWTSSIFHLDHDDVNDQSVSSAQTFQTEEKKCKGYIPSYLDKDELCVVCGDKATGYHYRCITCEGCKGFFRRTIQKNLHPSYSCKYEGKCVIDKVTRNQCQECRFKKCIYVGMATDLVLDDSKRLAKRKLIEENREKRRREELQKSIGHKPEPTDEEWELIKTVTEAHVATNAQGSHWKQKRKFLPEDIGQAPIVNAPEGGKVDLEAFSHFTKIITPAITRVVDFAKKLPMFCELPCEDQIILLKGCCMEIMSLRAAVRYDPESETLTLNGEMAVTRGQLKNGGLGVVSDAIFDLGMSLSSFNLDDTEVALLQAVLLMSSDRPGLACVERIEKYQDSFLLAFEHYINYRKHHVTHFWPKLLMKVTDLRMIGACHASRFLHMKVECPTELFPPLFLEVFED
Peroxisome proliferator-activated receptor delta (Homo sapiens), sequence (Q03181 whole entry, looked up): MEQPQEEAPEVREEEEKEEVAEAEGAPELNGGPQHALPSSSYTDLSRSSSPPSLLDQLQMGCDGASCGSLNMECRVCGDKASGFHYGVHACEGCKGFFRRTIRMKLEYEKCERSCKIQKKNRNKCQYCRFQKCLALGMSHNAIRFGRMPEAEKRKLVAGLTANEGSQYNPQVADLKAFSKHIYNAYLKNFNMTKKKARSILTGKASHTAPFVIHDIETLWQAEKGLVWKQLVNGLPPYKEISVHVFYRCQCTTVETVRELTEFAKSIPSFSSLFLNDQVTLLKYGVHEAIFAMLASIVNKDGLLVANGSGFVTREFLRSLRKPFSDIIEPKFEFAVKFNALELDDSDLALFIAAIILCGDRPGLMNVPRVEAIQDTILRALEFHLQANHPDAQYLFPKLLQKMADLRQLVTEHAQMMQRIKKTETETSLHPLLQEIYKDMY
Vitamin D3 receptor (Homo sapiens), sequence (P11473 whole entry, looked up): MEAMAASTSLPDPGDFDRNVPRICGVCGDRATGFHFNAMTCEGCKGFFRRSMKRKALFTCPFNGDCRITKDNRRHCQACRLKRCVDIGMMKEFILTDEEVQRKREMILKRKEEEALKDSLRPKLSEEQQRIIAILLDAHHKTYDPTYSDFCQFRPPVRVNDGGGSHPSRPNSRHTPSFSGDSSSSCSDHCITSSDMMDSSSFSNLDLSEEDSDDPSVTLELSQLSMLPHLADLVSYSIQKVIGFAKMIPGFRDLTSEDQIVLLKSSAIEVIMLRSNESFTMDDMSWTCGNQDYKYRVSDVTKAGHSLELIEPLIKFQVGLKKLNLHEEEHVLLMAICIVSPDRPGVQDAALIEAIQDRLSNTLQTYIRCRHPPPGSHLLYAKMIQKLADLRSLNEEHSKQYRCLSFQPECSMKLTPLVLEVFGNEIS
Nuclear receptor ROR-gamma (Homo sapiens), sequence (P51449 whole entry, looked up): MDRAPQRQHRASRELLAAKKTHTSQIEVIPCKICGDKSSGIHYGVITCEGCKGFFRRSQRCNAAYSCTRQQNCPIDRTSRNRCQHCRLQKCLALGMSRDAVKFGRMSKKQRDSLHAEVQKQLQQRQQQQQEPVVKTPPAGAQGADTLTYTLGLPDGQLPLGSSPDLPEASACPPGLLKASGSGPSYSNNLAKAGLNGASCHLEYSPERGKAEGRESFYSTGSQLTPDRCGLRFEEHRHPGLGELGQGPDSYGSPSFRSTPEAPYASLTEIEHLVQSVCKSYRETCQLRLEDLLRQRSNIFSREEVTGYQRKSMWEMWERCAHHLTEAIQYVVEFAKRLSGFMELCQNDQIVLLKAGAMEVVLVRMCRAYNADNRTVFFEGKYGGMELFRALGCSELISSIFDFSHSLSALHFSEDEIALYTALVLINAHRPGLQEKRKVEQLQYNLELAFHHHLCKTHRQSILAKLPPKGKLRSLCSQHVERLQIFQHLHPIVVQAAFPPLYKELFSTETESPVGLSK
Estrogen receptor (Homo sapiens), sequence (P03372 whole entry, looked up): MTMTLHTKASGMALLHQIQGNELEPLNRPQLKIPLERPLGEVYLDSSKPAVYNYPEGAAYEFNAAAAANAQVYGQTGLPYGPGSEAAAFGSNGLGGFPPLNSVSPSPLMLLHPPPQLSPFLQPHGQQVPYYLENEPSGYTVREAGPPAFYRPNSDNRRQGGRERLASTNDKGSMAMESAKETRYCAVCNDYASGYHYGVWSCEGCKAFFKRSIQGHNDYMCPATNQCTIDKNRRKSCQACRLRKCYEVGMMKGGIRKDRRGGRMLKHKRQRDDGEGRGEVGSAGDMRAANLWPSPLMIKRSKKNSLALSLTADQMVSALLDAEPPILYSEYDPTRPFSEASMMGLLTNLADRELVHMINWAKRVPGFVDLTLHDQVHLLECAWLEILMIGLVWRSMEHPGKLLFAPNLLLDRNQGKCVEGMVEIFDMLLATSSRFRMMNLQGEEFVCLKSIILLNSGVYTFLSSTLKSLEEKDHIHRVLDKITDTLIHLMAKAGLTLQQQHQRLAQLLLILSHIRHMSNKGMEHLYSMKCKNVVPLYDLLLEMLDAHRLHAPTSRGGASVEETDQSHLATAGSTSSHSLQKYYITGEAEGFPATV

On to `CCCCCCCCCCCOC(=O)c1ccccc1C(=O)OCCCCCCCCCCC`, for which the Potency in experiment [1] is > 92 µM (inactive). For the same compound, the Potency entry in [2], in experiment [4], in [5], in experiment [11], in [13] and in experiment [15] was “inactive” in each case. The Potency result in experiment [16], in [17] and in [18] was “inactive” each time. The result in experiment [3], in experiment [7], in [8], in experiment [10] and in [12] was inactive. Besides, the activation in experiment [6] is 3.4% (inactive); in [14], -0.4% (inactive). In addition, the max response in experiment [9] is -38.8%.
With `C[N+](=O)[O-]`, the Potency result in [19], in [2], in experiment [4], in experiment [5], in [11] and in [15] was “inactive” in each case. The Potency entry in [16], in experiment [17] and in [18] was “inactive” in each case. Moreover, the activation in experiment [6] is -0.802% (inactive); in experiment [14] it was -0.658% (inactive). The compound was called inactive in [8], in experiment [10] and in [12]. Further, in experiment [9], the max response turned out to be 3.34%.
On to `Clc1cccc(Cl)c1`, for which the Potency in experiment [1] was > 92 µM (inactive). Also, the Potency entry in experiment [2], in experiment [15], in experiment [16], in experiment [17] and in experiment [18] was “inactive” each time. The outcome in experiment [3], in [7], in experiment [8], in experiment [10] and in experiment [12] was inactive. The activation in experiment [6] is -3.34% (inactive); in experiment [14], -1.17% (inactive). The max response in experiment [9] worked out at 20.6%. In addition, the activity change % (negative = inhibition) in [20] is 13.8% (inactive).
With `COP(=S)(OC)SCn1nnc2ccccc2c1=O`, the result in experiment [3], in experiment [8] and in [12] was inactive. Moreover, the Potency in [4] was 31.6 µM [inconclusive] (active). Moreover, the Potency result in experiment [5], in experiment [17] and in experiment [18] was “inactive” each time. Besides, the activity change % (negative = inhibition) in [20] was 7.85% (inactive).
For the compound `CC(=O)NNc1ccccc1`, in experiment [1], the Potency was > 92 µM (inactive). Moreover, the Potency result in [2], in experiment [15], in experiment [16], in experiment [17] and in experiment [18] was “inactive” in each case. Moreover, the max response in experiment [9] amounted to 50%. Also, the call in experiment [10] was inactive. Besides, the activity change % (negative = inhibition) in [20] was -1.14% (inactive).
As for `CCOP(=O)(OCC)OCC`, the Potency in experiment [1] was > 92 µM (inactive). Moreover, the Potency entry in experiment [19], in experiment [2], in [11], in [13], in [15] and in [16] was “inactive” each time. The Potency entry in experiment [17] was “inactive”. The compound was classed as inactive in [3], in experiment [7], in experiment [8], in [10] and in [12]. Also, the activation in experiment [6] is 4.27% (inactive) and 16.4% (inactive). The max response in [9] was 8.93% and -1.46%. Besides, the activity change % (negative = inhibition) in experiment [20] was -0.564% (inactive) and 12.2% (inactive).
For `Cc1ccc(N)cc1Cl`, the Potency in experiment [1] is > 92 µM (inactive). Also, the Potency result in experiment [19], in experiment [4], in experiment [5], in experiment [11], in experiment [15] and in experiment [16] was “inactive” in each case. Further, the Potency entry in [18] was “inactive”. Besides, the result in [3] and in experiment [12] was inactive. Moreover, the activity change % (negative = inhibition) in experiment [20] was -8.08% (inactive). Besides, the activation in experiment [14] is -0.096% (inactive).
